The values below come from PubChem BioAssay (Tox21).

Inconclusive results are not listed. The source made the active and inactive calls. The call rests on the fitted dose curve; in most records, active means well fitted cell-killing curve with a large enough effect in the repeat runs; inconclusive means weak or mixed curves, or effect the other way; inactive means flat fitted curve, though single readings scatter.
On the % scale 0 is the no-effect control and ±100 the full control effect.

The nature of the experiment: qHTS RealTime-Glo MT Cell Viability Assay in HEK293 cells - 40 hour (AID 1224874). Further: nearly all actives have a fitted effect of over 50% in size. The conditions noted are these: RealTime-Glo luminescence; max response: stronger effect = lower value. The procedure, abridged:
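Viable HEK293 cells reduce a cell-permeant prosubstrate; the product diffuses out and is consumed by NanoLuc in the medium to give light. Compounds went in after a 5 h incubation and plates were read over the treatment course.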
(In general: Quantitative high-throughput screening tests each substance at several concentrations.)
For `O=C(O)C[C@H](NC(=O)OCc1ccccc1)C(=O)O`, the max response is -0.276% (inactive).
As to `CCCCCCCCCI`, the max response is -1.11% (inactive).
The value for `O=C=Nc1ccc(Cl)c(Cl)c1` was -3.97% (inactive); that for `C[C@@H](O)[C@H]1C(=O)N2C(C(=O)O)=C([C@H]3CCCO3)S[C@H]12` was 5.96% (inactive).
Consider `c1ccc(C[n+]2cccc3ccccc32)cc1`, for which the max response is -28.8% (inactive).
In the case of `CN(C)CCN1C(=O)c2ccccc2N(C)c2ccccc21`, the max response is -6.83% (inactive).
For the compound `CC(C)C=O`, the max response was 0.0745% (inactive).
The value for `CCC1(CO)COCOC1` was -7.69% (inactive); that for `Cc1cscn1` was 11.3% (inactive).
As for `C[C@H]1C[C@H](O)c2ccsc2S1(=O)=O`, the max response was 2.25% (inactive).
Take `O=C(/C=C/c1ccccc1)OCCc1ccccc1`: the max response is -0.613% (inactive).
Consider `CC1(C)[C@H](C(=O)O)N2C(=O)C[C@H]2S1(=O)=O`, for which the max response was 1.99% (inactive).
The value for `CC=C(Cl)Cl` was 12.6% (inactive).
In the case of `NCCNCCO`, the max response was 20.2% (inactive).
In the case of `N#CCc1ccc(Cl)cc1Cl`, the max response is -14.5% (inactive).
The value for `CCCCC(CC)CN` (configuration not stated) was 4.35% (inactive); that for `CC(CN(C)C)C(C)(O)Cc1ccc(Cl)cc1` (configuration not stated) was -0.684% (inactive).
`C[C@@]12CCC[C@H]1[C@@H]1CC[C@H]3C[C@@H](O)CC[C@]3(C)[C@H]1CC2`: the max response is 5.8% (inactive).
`C[C@]1(Cn2ccnn2)[C@H](C(=O)O)N2C(=O)C[C@H]2S1(=O)=O`: the max response was 2.48% (inactive).
As to `Cc1ccccc1N=C(N)Nc1ccccc1C`, the max response is -12.1% (inactive).
The value for `O=C(O)c1ccc(OCCCOc2ccc(C(=O)O)cc2)cc1` was 1.73% (inactive); that for `CC1(C)S[C@@H]2[C@H](NC(=O)C(c3ccccc3)S(=O)(=O)O)C(=O)N2[C@H]1C(=O)O` (some centres not stated) was 0.0341% (inactive).
Take `NC(=O)c1ccncc1`: the max response was 6.51% (inactive).
Next, `CO[C@]1(NC(=O)CSC(F)F)C(=O)N2C(C(=O)O)=C(CSc3nnnn3CCO)CO[C@H]21`: 21.2% (inactive); `CCCCN(CCN(CCCC)C(=O)N1CCOCC1)C(=O)N1CCOCC1`: -14% (inactive); `O=C1CCCCCCCCCCOCCCCO1`: -14.4% (inactive).
Turning to `C=C(C)C(=O)OCCOCCOC(=O)C(=C)C`, the max response is 1.33% (inactive).
Take `COC(=O)C1=C(C)NC(C)=C(C(=O)O[C@@H]2CCCN(Cc3ccccc3)C2)[C@@H]1c1cccc([N+](=O)[O-])c1`: the max response is -29.2% (inactive).
Next, `CCCCCC[C@@H](O)C/C=C\CCCCCCCC(=O)OCC(O)CO` (some centres not stated): 10.7% (inactive).
With `Cc1c(C)c2c(c(C)c1OC(=O)CCC(=O)OCCO)CC[C@@](C)(CCC[C@H](C)CCC[C@H](C)CCCC(C)C)O2`, the max response is -18.9% (inactive).
For `O=C(Cn1ccnc1[N+](=O)[O-])NCCO`, the max response is 4.23% (inactive).
`Cc1ccccc1S`: the max response was -6.46% (inactive).
The value for `CC[N+](CC)(CCNC(=O)C(=O)NCC[N+](CC)(CC)Cc1ccccc1Cl)Cc1ccccc1Cl` was 0.73% (inactive); that for `C=C1CCC2CC1C2(C)C` (configuration not stated) was 0.0757% (inactive).
`CCCCCCC(C)(C)C(=O)O`: the max response was 4.14% (inactive).
Take `Cc1ccc(C(C)(C)O)cc1`: the max response was -0.324% (inactive).
On to `CCCCCCCC/C=C\CCCCCCCCO`, for which the max response was 15% (inactive).
